Data: the supplement of paper PMC10849652
The full data set covers some 7,900 targets. This sample favours those with a hit. About 0.6% of all pairs of compound and target were hits.

Legend:
Assay in all cases: log2 fold change, soluble protein after heating vs DMSO (PISA); higher = thermal stabilisation; K562 cells, 10 uM, 30 min; active = over 0.2 and 3.5 SD of the protein, either way, in both replicates (recomputed)
[1] = compound: CS(=O)(=O)c1ccc(-c2cnc(N)c(C(=O)Nc3ccccc3)n2)cc1
Method in brief: (§1)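 Soluble protein was defined as the supernatant after 21,000xg for 90 min. It came from K562 cells at 2×10^6 cells/mL given 10 μM compound for 30 min, heated in aliquots for 3 min across 48°C-58°C, pooled, and extracted in PBS with 0.5% NP-40 at 4°C, and was quantified by TMTpro 16plex LC-MS/MS with equalised channel sums. Thermal stability against control samples, from duplicates, is reported as log2 fold change.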

crizotinib = compound: C[C@@H](Oc1cc(-c2cnn(C3CCNCC3)c2)cnc1N)c1c(Cl)ccc(F)c1Cl [crizotinib]
Method in brief: as §1

[2] = compound: C[C@@H]1COCCN1C2=NC(=NC(=C2)C3(CC3)S(=O)(=O)C)C4=C5C=CNC5=CC=C4
Method in brief: as §1

[3] = compound: C[C@H](C1=CC=C(C=C1)C(=O)NC2=C3C=CNC3=NC=C2)N
Method in brief: as §1

duvelisib = compound: C[C@H](Nc1ncnc2nc[nH]c12)c1cc2cccc(Cl)c2c(=O)n1-c1ccccc1 [duvelisib]
Method in brief: as §1

gandotinib = compound: Cc1cc(Nc2cc(CN3CCOCC3)c3nc(C)c(Cc4ccc(Cl)cc4F)n3n2)n[nH]1 [gandotinib]
Method in brief: as §1

tozasertib = compound: Cc1cc(Nc2cc(N3CCN(C)CC3)nc(Sc3ccc(NC(=O)C4CC4)cc3)n2)n[nH]1 [tozasertib]
Method in brief: as §1

[4] = compound: Cc1cc(SCc2sc(-c3ccc(C(F)(F)F)cc3)nc2C)ccc1OCC(=O)O
Method in brief: as §1

doramapimod = compound: Cc1ccc(-n2nc(C(C)(C)C)cc2NC(=O)Nc2ccc(OCCN3CCOCC3)c3ccccc23)cc1 [doramapimod]
Method in brief: as §1

ispinesib = compound: Cc1ccc(C(=O)N(CCCN)[C@@H](c2nc3cc(Cl)ccc3c(=O)n2Cc2ccccc2)C(C)C)cc1 [ispinesib]
Method in brief: as §1

Measured: log2 fold change

COPS3 (UniProt Q9UNS2)
inactive: [1] 0.018 | crizotinib 0.003 | [2] 0.047 | [3] -0.023 | duvelisib -0.003 | gandotinib -0.087 | tozasertib 0 | [4] -0.006 | doramapimod -0.015 | ispinesib 0.024

CSNK2A2 (UniProt P19784)
inactive: [1] 0.068 | crizotinib -0.132 | [2] 0.039 | duvelisib 0.032 | gandotinib -0.097 | tozasertib -0.029 | [4] 0.013 | doramapimod 0.007 | ispinesib 0.084
active: [3] -0.234

CLUH (UniProt O75153)
active: [2] 0.348 | duvelisib 0.698
inactive: [1] -0.001 | crizotinib -0.094 | [3] 0.094 | gandotinib -0.037 | tozasertib -0.024 | [4] 0.01 | doramapimod 0.02 | ispinesib 0.043

CLN5 (UniProt O75503)
inactive: [1] 0.136 | crizotinib -0.733 | [2] 0.06 | [3] 0.046 | duvelisib 0.093 | gandotinib -0.077 | tozasertib -0.115 | [4] 0.073 | doramapimod 0.044

CAMKK2 (UniProt Q96RR4)
Chain of UniProt Q96RR4 (Q96RR4 whole entry, looked up): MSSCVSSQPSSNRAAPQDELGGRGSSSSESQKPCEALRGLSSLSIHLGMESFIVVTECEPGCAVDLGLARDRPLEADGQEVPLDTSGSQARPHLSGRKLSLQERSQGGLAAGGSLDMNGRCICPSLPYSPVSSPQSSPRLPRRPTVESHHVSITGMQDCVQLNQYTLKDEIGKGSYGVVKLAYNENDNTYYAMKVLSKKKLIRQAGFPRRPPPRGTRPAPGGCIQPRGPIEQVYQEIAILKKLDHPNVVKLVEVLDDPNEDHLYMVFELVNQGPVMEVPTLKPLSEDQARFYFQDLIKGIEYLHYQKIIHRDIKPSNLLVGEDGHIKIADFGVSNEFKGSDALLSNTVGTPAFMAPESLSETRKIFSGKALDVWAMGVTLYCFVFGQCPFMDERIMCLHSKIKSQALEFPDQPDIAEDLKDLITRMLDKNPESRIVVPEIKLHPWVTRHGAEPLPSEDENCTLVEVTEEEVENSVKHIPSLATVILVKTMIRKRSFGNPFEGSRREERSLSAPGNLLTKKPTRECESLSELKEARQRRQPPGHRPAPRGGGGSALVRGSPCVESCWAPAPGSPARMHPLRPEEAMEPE
inactive: [1] 0 | crizotinib 0.106 | [2] -0.045 | [3] -0.182 | duvelisib 0.093 | gandotinib -0.221 | tozasertib 0.15 | [4] 0 | doramapimod 0.086 | ispinesib -0.204

C16orf58 (UniProt Q96GQ5)
active: ispinesib -0.309
inactive: [1] 0.011 | crizotinib -0.057 | [2] 0.126 | [3] 0 | duvelisib 0.044 | gandotinib -0.08 | tozasertib -0.028 | [4] -0.035 | doramapimod 0.006

CNN2 (UniProt Q99439)
inactive: [1] -0.003 | crizotinib -0.058 | [2] 0.058 | [3] -0.005 | duvelisib -0.017 | gandotinib -0.088 | tozasertib 0.092 | [4] 0.012 | doramapimod 0.007 | ispinesib -0.059

C4orf33 (UniProt Q8N1A6)
inactive: [1] 0.025 | crizotinib -0.098 | [2] 0.001 | [3] -0.209 | duvelisib 0.033 | gandotinib 0.019 | tozasertib -0.093 | [4] 0.005 | doramapimod -0.003 | ispinesib -0.038

CCNT1 (UniProt O60563)
Chain of UniProt O60563 (O60563 whole entry, looked up): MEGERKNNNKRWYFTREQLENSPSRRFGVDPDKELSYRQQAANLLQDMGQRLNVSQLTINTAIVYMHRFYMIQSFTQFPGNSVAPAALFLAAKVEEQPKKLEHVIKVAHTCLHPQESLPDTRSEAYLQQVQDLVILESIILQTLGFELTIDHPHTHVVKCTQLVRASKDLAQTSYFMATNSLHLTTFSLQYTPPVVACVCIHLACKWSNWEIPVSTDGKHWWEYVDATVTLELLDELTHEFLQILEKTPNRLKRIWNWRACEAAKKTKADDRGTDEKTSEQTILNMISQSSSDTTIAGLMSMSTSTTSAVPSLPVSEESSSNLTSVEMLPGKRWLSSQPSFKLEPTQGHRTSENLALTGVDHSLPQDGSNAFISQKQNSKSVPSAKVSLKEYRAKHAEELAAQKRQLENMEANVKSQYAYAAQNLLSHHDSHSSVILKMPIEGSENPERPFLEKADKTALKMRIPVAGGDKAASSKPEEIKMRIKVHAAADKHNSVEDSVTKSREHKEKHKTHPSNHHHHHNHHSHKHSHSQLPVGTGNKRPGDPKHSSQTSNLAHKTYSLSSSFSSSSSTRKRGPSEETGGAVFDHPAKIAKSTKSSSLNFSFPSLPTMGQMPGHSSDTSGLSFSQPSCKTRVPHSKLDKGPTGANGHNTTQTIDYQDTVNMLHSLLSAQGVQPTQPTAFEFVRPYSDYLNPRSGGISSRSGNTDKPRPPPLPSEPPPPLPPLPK
inactive: [1] -0.124 | crizotinib -0.088 | [2] -0.098 | [3] 0.13 | duvelisib -0.076 | gandotinib -0.1 | tozasertib -0.075 | [4] 0.076 | doramapimod 0.181 | ispinesib -0.277

CD63 (UniProt P08962)
inactive: [1] 0.039 | crizotinib -0.076 | [2] 0.009 | [3] -0.013 | duvelisib 0.014 | gandotinib -0.023 | tozasertib -0.007 | [4] -0.022 | doramapimod 0.033 | ispinesib -0.092

COX15 (UniProt Q7KZN9)
inactive: [1] -0.008 | crizotinib -0.015 | [2] 0.041 | [3] 0.006 | duvelisib 0.035 | gandotinib -0.07 | tozasertib -0.029 | [4] -0.033 | doramapimod -0.023 | ispinesib -0.016

C9orf64 (UniProt Q5T6V5)
inactive: [1] 0.049 | crizotinib -0.329 | [2] 0.091 | [3] 0 | duvelisib 0.096 | gandotinib -0.128 | tozasertib -0.012 | [4] 0.097 | doramapimod -0.005 | ispinesib -0.207

CKB (UniProt P12277)
inactive: [1] 0.059 | crizotinib -0.174 | [2] 0.077 | [3] 0.053 | duvelisib 0.031 | gandotinib -0.109 | tozasertib -0.058 | [4] 0.021 | doramapimod -0.009 | ispinesib -0.022

CDK1 (UniProt P06493)
inactive: [1] 0.005 | crizotinib -0.128 | [2] -0.005 | [3] -0.019 | duvelisib 0.021 | gandotinib -0.171 | tozasertib -0.057 | [4] 0 | doramapimod -0.031 | ispinesib 0.033

CKS1B (UniProt P61024)
inactive: [1] -0.013 | crizotinib 0.063 | [2] 0.06 | [3] -0.051 | duvelisib 0.022 | gandotinib 0 | tozasertib 0.02 | [4] -0.093 | doramapimod -0.026 | ispinesib 0.224

CD68 (UniProt P34810)
inactive: [1] -0.016

CCDC59 (UniProt Q9P031)
inactive: [1] 0.09 | crizotinib -0.084 | [2] 0 | [3] 0.389 | duvelisib -0.157 | gandotinib 0.186 | tozasertib 0.01 | [4] 0.006 | doramapimod 0.164 | ispinesib -0.136

CPT2 (UniProt P23786)
Chain of UniProt P23786 (P23786 whole entry, looked up): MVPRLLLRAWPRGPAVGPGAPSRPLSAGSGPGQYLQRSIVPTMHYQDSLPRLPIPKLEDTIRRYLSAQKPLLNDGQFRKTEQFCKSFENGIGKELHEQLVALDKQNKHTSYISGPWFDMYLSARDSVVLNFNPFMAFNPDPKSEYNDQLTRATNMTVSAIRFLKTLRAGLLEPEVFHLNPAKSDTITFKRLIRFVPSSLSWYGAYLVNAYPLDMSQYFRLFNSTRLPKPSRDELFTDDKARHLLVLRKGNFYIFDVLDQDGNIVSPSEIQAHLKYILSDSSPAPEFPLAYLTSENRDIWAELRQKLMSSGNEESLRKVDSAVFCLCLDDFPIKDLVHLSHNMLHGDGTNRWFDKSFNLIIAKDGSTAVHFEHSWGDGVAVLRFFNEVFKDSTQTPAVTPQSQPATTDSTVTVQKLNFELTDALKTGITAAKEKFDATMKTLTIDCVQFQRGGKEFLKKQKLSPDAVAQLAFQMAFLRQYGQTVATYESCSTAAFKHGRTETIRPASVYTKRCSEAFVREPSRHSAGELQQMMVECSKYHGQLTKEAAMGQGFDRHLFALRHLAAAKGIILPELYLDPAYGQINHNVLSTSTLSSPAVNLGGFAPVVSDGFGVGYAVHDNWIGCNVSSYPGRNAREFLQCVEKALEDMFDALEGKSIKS
active: [1] 0.701 | [4] 1.04
inactive: crizotinib -0.42 | [2] 0.06 | [3] -0.01 | duvelisib 0.069 | gandotinib 0.119 | tozasertib -0.049 | doramapimod -0.019 | ispinesib -0.306

COX7B (UniProt P24311)
inactive: [1] -0.026 | crizotinib 0.013 | [2] 0.02 | [3] -0.171 | duvelisib 0.034 | gandotinib 0.05 | tozasertib 0.072 | [4] 0.014 | doramapimod -0.067

CMTM3 (UniProt Q96MX0)
Chain of UniProt Q96MX0 (Q96MX0 whole entry, looked up): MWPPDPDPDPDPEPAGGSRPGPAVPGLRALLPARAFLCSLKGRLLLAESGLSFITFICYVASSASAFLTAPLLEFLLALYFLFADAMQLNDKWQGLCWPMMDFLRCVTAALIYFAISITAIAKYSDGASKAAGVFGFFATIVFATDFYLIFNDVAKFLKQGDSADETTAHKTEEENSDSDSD
inactive: [1] 0.063 | crizotinib -0.007 | [2] -0.002 | [3] -0.133 | duvelisib 0.028 | gandotinib 0.132 | tozasertib -0.026 | [4] -0.102 | doramapimod -0.065

CRYM-AS1 (UniProt A6NIL9)
inactive: [1] 0.2 | crizotinib -0.077 | [2] -0.132 | [3] -0.08 | duvelisib -0.035 | gandotinib -0.299 | tozasertib -0.079 | [4] -0.024 | doramapimod -0.144 | ispinesib 0.022

CPT1A (UniProt P50416)
active: crizotinib 0.546
inactive: [1] 0.043 | [2] 0.02 | [3] 0.047 | duvelisib 0.022 | gandotinib 0.211 | tozasertib 0.161 | [4] 0.079 | doramapimod 0.012 | ispinesib 0.322

COPS4 (UniProt Q9BT78)
Chain of UniProt Q9BT78 (Q9BT78 whole entry, looked up): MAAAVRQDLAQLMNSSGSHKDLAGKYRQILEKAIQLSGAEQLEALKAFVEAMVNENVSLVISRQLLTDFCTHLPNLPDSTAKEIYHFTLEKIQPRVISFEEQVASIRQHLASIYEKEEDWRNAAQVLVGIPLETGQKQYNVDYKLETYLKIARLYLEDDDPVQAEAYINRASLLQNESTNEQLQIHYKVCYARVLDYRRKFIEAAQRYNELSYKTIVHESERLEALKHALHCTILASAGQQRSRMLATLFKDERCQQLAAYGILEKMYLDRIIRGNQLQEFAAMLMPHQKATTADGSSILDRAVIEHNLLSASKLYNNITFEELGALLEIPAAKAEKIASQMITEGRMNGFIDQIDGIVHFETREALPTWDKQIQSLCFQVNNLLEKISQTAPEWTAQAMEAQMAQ
inactive: [1] -0.01 | crizotinib 0.112 | [2] 0.064 | [3] -0.064 | duvelisib 0.029 | gandotinib 0.022 | tozasertib 0.036 | [4] 0.002 | doramapimod -0.014 | ispinesib 0.086

CHP1 (UniProt Q99653)
Chain of UniProt Q99653 (Q99653 whole entry, looked up): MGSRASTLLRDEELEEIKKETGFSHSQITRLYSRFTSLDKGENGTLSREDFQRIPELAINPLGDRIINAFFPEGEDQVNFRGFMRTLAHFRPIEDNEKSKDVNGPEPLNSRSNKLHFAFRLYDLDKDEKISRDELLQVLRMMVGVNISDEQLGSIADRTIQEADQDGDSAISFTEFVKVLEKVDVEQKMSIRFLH
inactive: [1] 0.025 | crizotinib 0.109 | [2] -0.061 | [3] -0.027 | duvelisib 0.044 | gandotinib 0.022 | tozasertib 0.075 | [4] -0.026 | doramapimod -0.021 | ispinesib 0.25

CAD (UniProt P27708)
Chain of UniProt P27708 (P27708 whole entry, looked up): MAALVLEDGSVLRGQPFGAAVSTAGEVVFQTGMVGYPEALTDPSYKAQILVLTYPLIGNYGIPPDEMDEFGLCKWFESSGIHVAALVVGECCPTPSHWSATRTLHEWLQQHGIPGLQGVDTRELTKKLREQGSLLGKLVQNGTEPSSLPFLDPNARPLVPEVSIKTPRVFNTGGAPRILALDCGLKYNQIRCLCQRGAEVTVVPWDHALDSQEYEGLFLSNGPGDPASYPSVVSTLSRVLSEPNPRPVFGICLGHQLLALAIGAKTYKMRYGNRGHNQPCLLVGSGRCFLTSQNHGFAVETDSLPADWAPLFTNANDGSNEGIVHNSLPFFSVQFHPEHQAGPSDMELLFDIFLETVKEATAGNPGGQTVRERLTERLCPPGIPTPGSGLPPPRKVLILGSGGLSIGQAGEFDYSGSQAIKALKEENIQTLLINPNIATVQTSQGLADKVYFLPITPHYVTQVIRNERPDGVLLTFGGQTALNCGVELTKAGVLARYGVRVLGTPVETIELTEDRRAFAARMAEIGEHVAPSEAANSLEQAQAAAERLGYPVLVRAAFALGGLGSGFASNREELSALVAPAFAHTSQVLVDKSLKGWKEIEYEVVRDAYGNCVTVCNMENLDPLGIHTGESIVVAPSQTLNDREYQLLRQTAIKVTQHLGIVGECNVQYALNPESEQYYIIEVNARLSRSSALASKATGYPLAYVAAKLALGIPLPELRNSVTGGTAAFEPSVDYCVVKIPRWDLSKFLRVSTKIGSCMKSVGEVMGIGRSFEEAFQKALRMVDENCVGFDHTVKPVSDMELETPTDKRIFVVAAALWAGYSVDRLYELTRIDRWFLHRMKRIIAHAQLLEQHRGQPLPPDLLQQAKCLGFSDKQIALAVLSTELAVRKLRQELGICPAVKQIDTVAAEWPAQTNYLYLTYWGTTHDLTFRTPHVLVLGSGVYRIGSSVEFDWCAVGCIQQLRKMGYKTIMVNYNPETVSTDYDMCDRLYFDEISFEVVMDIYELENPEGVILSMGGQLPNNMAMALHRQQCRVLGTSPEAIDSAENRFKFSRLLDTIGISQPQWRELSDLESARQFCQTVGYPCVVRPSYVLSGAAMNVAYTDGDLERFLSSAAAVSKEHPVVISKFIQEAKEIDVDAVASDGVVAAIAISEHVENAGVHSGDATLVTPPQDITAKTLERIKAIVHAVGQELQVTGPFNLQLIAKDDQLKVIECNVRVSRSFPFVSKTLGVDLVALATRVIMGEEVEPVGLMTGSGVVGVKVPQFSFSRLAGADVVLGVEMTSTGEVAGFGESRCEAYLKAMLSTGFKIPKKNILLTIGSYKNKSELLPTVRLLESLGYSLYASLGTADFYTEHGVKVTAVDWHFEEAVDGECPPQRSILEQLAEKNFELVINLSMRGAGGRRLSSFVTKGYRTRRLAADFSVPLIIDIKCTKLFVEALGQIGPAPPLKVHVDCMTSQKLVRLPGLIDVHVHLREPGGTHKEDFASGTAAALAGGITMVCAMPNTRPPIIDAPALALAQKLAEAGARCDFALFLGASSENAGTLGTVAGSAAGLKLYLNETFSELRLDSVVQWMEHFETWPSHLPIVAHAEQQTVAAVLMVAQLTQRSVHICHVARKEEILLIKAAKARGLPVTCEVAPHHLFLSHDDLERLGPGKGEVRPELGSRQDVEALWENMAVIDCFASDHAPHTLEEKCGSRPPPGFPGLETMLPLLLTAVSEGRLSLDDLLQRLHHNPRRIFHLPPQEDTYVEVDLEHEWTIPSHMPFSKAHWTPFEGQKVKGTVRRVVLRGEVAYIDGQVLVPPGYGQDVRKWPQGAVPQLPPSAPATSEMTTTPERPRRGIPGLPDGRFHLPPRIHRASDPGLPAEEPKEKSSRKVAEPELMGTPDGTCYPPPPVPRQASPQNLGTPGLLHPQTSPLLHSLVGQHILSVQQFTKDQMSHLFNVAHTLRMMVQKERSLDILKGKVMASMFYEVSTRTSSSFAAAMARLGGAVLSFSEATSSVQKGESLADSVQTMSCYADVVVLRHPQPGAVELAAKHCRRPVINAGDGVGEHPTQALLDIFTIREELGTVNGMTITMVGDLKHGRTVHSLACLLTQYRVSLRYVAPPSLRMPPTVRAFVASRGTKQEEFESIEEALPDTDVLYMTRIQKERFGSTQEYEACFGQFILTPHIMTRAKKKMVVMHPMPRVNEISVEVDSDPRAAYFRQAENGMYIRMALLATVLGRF
inactive: [1] 0.014 | [2] 0 | [3] 0.033 | duvelisib -0.013 | gandotinib -0.013 | tozasertib -0.115 | [4] 0.053 | doramapimod -0.028 | ispinesib -0.106
active: crizotinib -0.271

CHMP4B (UniProt Q9H444)
inactive: [1] -0.067 | crizotinib -0.036 | [2] -0.011 | [3] -0.022 | duvelisib -0.004 | gandotinib -0.075 | tozasertib -0.037 | [4] -0.014 | doramapimod 0.005 | ispinesib -0.008

CBX5 (UniProt P45973)
inactive: [1] 0.012 | crizotinib 0.128 | [2] -0.037 | [3] -0.058 | duvelisib 0.029 | gandotinib -0.015 | tozasertib -0.01 | [4] 0.059 | doramapimod -0.045 | ispinesib 0.092

COX17 (UniProt Q14061)
Chain of UniProt Q14061 (Q14061 whole entry, looked up): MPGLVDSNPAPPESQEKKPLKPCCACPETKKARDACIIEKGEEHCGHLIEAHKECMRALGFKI
inactive: [1] 0.026 | crizotinib 0.164 | [2] 0.206 | [3] -0.072 | duvelisib 0.256 | gandotinib -0.11 | tozasertib 0.005 | [4] -0.021 | doramapimod -0.037 | ispinesib 0.137

CHD4 isoform 2 (UniProt Q14839)
inactive: [1] -0.02 | crizotinib -0.08 | [2] 0.098 | [3] 0.057 | duvelisib -0.021 | gandotinib -0.009 | tozasertib 0.233 | [4] 0.186 | doramapimod 0.014 | ispinesib -0.05

CHCHD1 (UniProt Q96BP2)
inactive: [1] -0.115 | [2] -0.203 | [3] -0.067 | duvelisib -0.061 | gandotinib -0.085 | tozasertib -0.045 | [4] 0.036 | doramapimod -0.087 | ispinesib 0.06
active: crizotinib -0.54

CCZ1 (UniProt P86791)
active: crizotinib -0.278
inactive: [1] 0.022 | [2] 0.009 | [3] 0.005 | duvelisib -0.053 | gandotinib -0.081 | tozasertib -0.039 | [4] 0.006 | doramapimod -0.036 | ispinesib -0.162
